# Measured values reported in the supplement of paper PMC9135407.
# “And” between values parts separate entries of the source, which are not always exact repeats. Equal entries are not always repeated. Structures can show the parent of a compound that is named as a salt. The campaign covered roughly 5,800 compounds. About 620 (11%) showed activity. The sample holds actives, similar compounds and a random draw of the others, so the mix is not that of the screen.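 The calls were made as follows: active = score above a cut-off or among the top three wells of a plate; in these data no inactive exceeds 0.85.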
# Tested on: primary human hepatic stellate cells (donor 1)
# Assay: scaled lipid accumulation score (0 = DMSO-like, 1 = nortriptyline-like); higher = stronger HSC inactivation (lipid re-accumulation), active = hit call of the paper
# Conditions: 48 h
# [1] = library stock concentration: 10 mM
# [2] = library stock concentration: 1 mM
# [3] = library stock concentration: 80 uM
# [4] = library stock concentration: 400 uM
# [5] = library stock concentration: 2 mM
# [6] = library stock concentration: 3.33 mM
smiles,measurement,setting,value
CC1/C=C/C=C/C=C/C=C/C=C/C=C/C=C/C(OC2O[C@H](C)[C@@H](O)[C@H](N)[C@@H]2O)CC(O)C(C(=O)O)C(O)CC(=O)CC(O)CC(O)CC(O)CC(=O)CCCC(=O)CC(=O)OC1C(C)CC(C)C(O)CC(=O)c1ccc(N)cc1 (stereo not given in full),scaled lipid accumulation score,[1],≤ 0 (inactive)
CCN(CC)CC1CCCCN1CC(=O)N1c2ccccc2C(=O)Nc2cccnc21 (stereo not given),scaled lipid accumulation score,[1],≤ 0 (inactive) and ≤ -0.006 (inactive)
CCCCC/C=C\CC1OC1C/C=C\C/C=C\CCCC(=O)O (stereo not given),scaled lipid accumulation score,library stock concentration: 100 uM,≤ -0.021 (inactive)
O=C(O)CCC/C=C\C[C@@H]1[C@@H](/C=C/[C@@H](O)COc2ccccc2)[C@H](O)C[C@@H]1O [16-phenoxy tetranor Prostaglandin F2.alpha.],scaled lipid accumulation score,[2],≤ 0 (inactive)
CCN1CCN(c2ccc(Nc3cc(N(C)C(=O)Nc4c(Cl)c(OC)cc(OC)c4Cl)ncn3)cc2)CC1,scaled lipid accumulation score,[3],≤ -0.009 (inactive)
same,scaled lipid accumulation score,[4],≤ -0.009 (inactive)
same,scaled lipid accumulation score,[5],0.01 (inactive)
same,scaled lipid accumulation score,[1],0.291 (inactive)
COc1ccc(-c2cc3nccn3c(Nc3ncccc3C(N)=O)n2)cc1OC,scaled lipid accumulation score,[3],0.088 (inactive)
same,scaled lipid accumulation score,[4],≤ -0.009 (inactive)
same,scaled lipid accumulation score,[5],0.133 (inactive)
same,scaled lipid accumulation score,[1],0.349 (inactive)
CCC[C@H](Nc1nc(-c2ccc(NC(=O)NCC)c(OC)c2)ncc1C)c1cccnc1 [CYT997 (Lexibulin)],scaled lipid accumulation score,[6],0.682 (inactive)
same,scaled lipid accumulation score,[1],0.758 (inactive)
C[N+](C)(C)CCO.[Cl-] [Choline chloride],scaled lipid accumulation score,[1],≤ -0.027 (inactive)
same,scaled lipid accumulation score,library stock concentration: 14.3 mM,≤ 0 (inactive)
C[N+](C)(C)CCO.[Cl-] [Choline Chloride],scaled lipid accumulation score,[6],≤ 0 (inactive)
same,scaled lipid accumulation score,[1],0.043 (inactive)
N#CC(=Cc1ccc2[nH]ccc2c1)C(N)=C(C#N)C#N,scaled lipid accumulation score,library stock concentration: 19.3 mM,0.606 (inactive)
COc1ccc(C2=N[C@@H](c3ccc(Cl)cc3)[C@H](c3ccc(Cl)cc3)N2C(=O)N2CCNC(=O)C2)c(OC(C)C)c1 [Nutlin-3a],scaled lipid accumulation score,[1],0.954 (active)
COc1ccc(C2=NC(c3ccc(Cl)cc3)C(c3ccc(Cl)cc3)N2C(=O)N2CCNC(=O)C2)c(OC(C)C)c1 (stereo not given) [Nutlin-3b],scaled lipid accumulation score,[6],≤ -0.009 (inactive)
same,scaled lipid accumulation score,[1],≤ 0 (inactive)
COc1ccc(C2=NC(c3ccc(Cl)cc3)C(c3ccc(Cl)cc3)N2C(=O)N2CCNC(=O)C2)c(OC(C)C)c1 (stereo not given) [Nutlin-3a],scaled lipid accumulation score,[6],0.207 (inactive)
COc1ccc(C2=N[C@@H](c3ccc(Cl)cc3)[C@@H](c3ccc(Cl)cc3)N2C(=O)N2CCNC(=O)C2)c(OC(C)C)c1 [Nutlin-3],scaled lipid accumulation score,[6],0.168 (inactive)
same,scaled lipid accumulation score,[1],0.829 (inactive)
COc1ccc(C2=N[C@@H](c3ccc(Cl)cc3)[C@@H](c3ccc(Cl)cc3)N2C(=O)N2CCNC(=O)C2)c(OC(C)C)c1,scaled lipid accumulation score,[2],≤ 0 (inactive)
CCCCCCCCCCCCCCCCCCOCC(O)COP(=O)([O-])OCC[N+](C)(C)C (stereo not given),scaled lipid accumulation score,[2],≤ 0 (inactive)
CCCCCCCCCCCCCCCCCC(=O)OCC [Stearic Acid ethyl ester],scaled lipid accumulation score,[2],≤ 0 (inactive)
O=C(NCCN1CCOCC1)c1ccc(Cl)cc1 [Moclobemide],scaled lipid accumulation score,,0.059 (inactive)
same,scaled lipid accumulation score,[1],0.047 (inactive)
c1ccc2c(c1)CCCc1cc(NCCN3CCOCC3)nnc1-2,scaled lipid accumulation score,,0.038 (inactive)
O=C(NCCN1CCOCC1)c1ccc(Cl)cc1,scaled lipid accumulation score,[6],≤ 0 (inactive)
same,scaled lipid accumulation score,[1],≤ 0 (inactive)
O=C1C(Cl)=C(NCCN2CCOCC2)C(=O)c2ncccc21,scaled lipid accumulation score,[1],1.04 (active)
O=C(NCCN1CCOCC1)c1ccc(Cl)cc1 [4-Chloro-N-(2-morpholin-4-yl-ethyl)-benzamide],scaled lipid accumulation score,[1],≤ 0 (inactive)
CN1Cc2sccc2C(c2ccc(O)c(O)c2)C1 (stereo not given),scaled lipid accumulation score,[1],0.005 (inactive)
CC(=O)N[C@@H](CSC/C=C(\C)CC/C=C(\C)CCC=C(C)C)C(=O)O [Acetyl (N)-s-farnesyl-l-cysteine],scaled lipid accumulation score,library stock concentration: 13.6 mM,≤ -0.021 (inactive)
CC(=O)N[C@@H](CSC/C=C(\C)CC/C=C(\C)CCC=C(C)C)C(=O)O [N-acetyl-S-farnesyl-L-Cysteine],scaled lipid accumulation score,[2],≤ 0 (inactive)
CS(=O)(=O)Nc1c(O)ccc2c1CCCC2C1=NCCN1 (stereo not given),scaled lipid accumulation score,[1],0.027 (inactive)
COc1cc(C=C(C#N)C(N)=O)cc(CSc2nc3ccccc3s2)c1O [Tyrphostin AG-825],scaled lipid accumulation score,library stock concentration: 12.6 mM,0.042 (inactive)
c1ccc(-c2cnc(Nc3ccc(OCCN4CCCC4)cc3)s2)cc1 [Flt-3 Inhibitor III],scaled lipid accumulation score,[6],1.17 (active)
"c1cc(-c2cnn3cc(-c4ccc(OCCN5CCCCC5)cc4)cnc23)ccn1 [AMPK Inhibitor, Compound C]",scaled lipid accumulation score,[6],≤ 0 (inactive)
c1cc(-c2cnn3cc(-c4ccc(OCCN5CCCCC5)cc4)cnc23)ccn1 [Dorsomorphin],scaled lipid accumulation score,[3],≤ 0 (inactive)
same,scaled lipid accumulation score,[4],≤ 0 (inactive)
same,scaled lipid accumulation score,[5],0.557 (inactive)
same,scaled lipid accumulation score,[1],0.469 (inactive)
Cc1cnc(Nc2ccc(OCCN3CCCC3)cc2)nc1Nc1cccc(S(=O)(=O)NC(C)(C)C)c1,scaled lipid accumulation score,[3],0.07 (inactive)
same,scaled lipid accumulation score,[4],0.23 (inactive)
same,scaled lipid accumulation score,[5],0.765 (inactive)
same,scaled lipid accumulation score,[6],0.703 (inactive)
same,scaled lipid accumulation score,[1],0.345 (inactive) and 0.579 (inactive)
CCCCC[C@H](O)C/C=C1/C(=O)C[C@H](O)[C@@H]1C/C=C\CCCC(=O)O [.DELTA.12-Prostaglandin D2],scaled lipid accumulation score,[2],≤ 0 (inactive)
CCCCC/C=C\C/C=C\CC/C=C\CCCC(=O)O [Pinolenic Acid],scaled lipid accumulation score,[2],0.009 (inactive)
NC(=O)N1C(=O)/C(=C(\O)c2cccs2)c2cc(Cl)ccc21 [Tenidap],scaled lipid accumulation score,[1],≤ -0.001 (inactive)
O=C(O)c1cc(O)c2ccc(Cl)cc2n1 [7-Chlorokynurenic acid],scaled lipid accumulation score,[1],0.023 (inactive)
Cc1cnc(-c2ccccc2C(C)C)nc1NCc1ccc(-n2ccnn2)cc1,scaled lipid accumulation score,[6],≤ -0.009 (inactive)
same,scaled lipid accumulation score,[1],≤ 0 (inactive)
Nc1cc(N2CCCCC2)nc(N)[n+]1OS(=O)(=O)[O-] [Minoxidil sulfate],scaled lipid accumulation score,library stock concentration: 17.3 mM,≤ -0.021 (inactive)
C=CCCCCCCCCC(=O)O [Undecylenic acid],scaled lipid accumulation score,library stock concentration: 10.9 mM,≤ 0 (inactive)
O=S(=O)(c1cccc2cnccc12)N1CCCNCC1,scaled lipid accumulation score,[1],0.257 (inactive)
O=S(=O)(c1cccc2cnccc12)N1CCCNCC1 [Fasudil hydrochloride],scaled lipid accumulation score,[1],0.07 (inactive)
O=S(=O)(c1cccc2c(Cl)cccc12)N1CCCNCC1 [listing 1 of 2 here],scaled lipid accumulation score,library stock concentration: 15.4 mM,0.912 (active)
O=S(=O)(c1cccc2cnccc12)N1CCNCC1,scaled lipid accumulation score,[1],0.248 (inactive)
O=c1[nH]ccc2c(S(=O)(=O)N3CCCNCC3)cccc12 [HA 1100 hydrochloride],scaled lipid accumulation score,[1],≤ -0.001 (inactive)
O=S(=O)(c1cccc2cnccc12)N1CCCNCC1 [Fasudil (HA-1077) HCl],scaled lipid accumulation score,[6],≤ 0 (inactive)
same,scaled lipid accumulation score,[1],0.14 (inactive)
O=S(=O)(c1cccc2c(Cl)cccc12)N1CCCNCC1 [listing 2 of 2 here],scaled lipid accumulation score,[1],1.02 (active)
O=S(=O)(c1cccc2cnccc12)N1CCCNCC1 [Fasudil],scaled lipid accumulation score,library stock concentration: 6.9 mM,≤ -0.006 (inactive)
O=S(=O)(c1cccc2c(I)cccc12)N1CCCNCC1 [listing 1 of 2 here],scaled lipid accumulation score,[1],0.931 (active)
O=S(=O)(c1cccc2c(I)cccc12)N1CCCNCC1 [listing 2 of 2 here],scaled lipid accumulation score,[3],≤ -0.001 (inactive)
same,scaled lipid accumulation score,[4],≤ -0.001 (inactive)
same,scaled lipid accumulation score,[5],0.204 (inactive)
NCCNS(=O)(=O)c1cccc2c(Cl)cccc12 [A3 hydrochloride],scaled lipid accumulation score,[1],≤ 0 (inactive)
"O=S(=O)(c1cccc2c(I)cccc12)N1CCCNCC1 [ML-7, Hydrochloride]",scaled lipid accumulation score,[6],0.25 (inactive)
CC1CN(S(=O)(=O)c2cccc3cnccc23)CCN1 (stereo not given),scaled lipid accumulation score,[1],0.164 (inactive)
